# PubChem BioAssay (NCATS)
# Several values for one entry are separate records, joined by “and”; a condition that tells them apart may be missing. Equal entries are not always repeated. Records with an inconclusive call do not appear. A call without a number means that no potency is given here. Unmarked numbers belong to inactive results. Activity calls are given as the source filed them. Calls follow the shape of the dose curve; as a rule, active = well fitted inhibition curve with a large enough effect; inconclusive = small, poorly fitted or top-dose-only effect; inactive = no such curve, though single readings can be large or run the other way. *1 amine or outer side, *2 acyl side, *3 side chain or, on linkers, in order; H or OH if unused. Where a SMILES comes first, the peptide text is derived from it. Bridges are numbered along the chain shown (N, C = ends). X6 = O=C(CCC[*:2])[*:1]
# Test: Primary qHTS for inhibitors of nuclear receptor binding SET domain protein 2 (NSD2) in an RCH-ACV wild type WT cells (2C) (AID 1645877); also: nearly all actives have a fitted effect of over 70% in size
# Conditions: RCH-ACV (leukaemia line) NSD2 WT (2C) viability, CellTiter-Glo, 72 h; series mostly up to 44.9 µM
# Potency is read from the fitted curve at half-maximal effect.
SMILES,Potency,"activity change, negative = cell killing",outcome
O=C(O)C[C@H](O)C[C@H](O)/C=C/c1c(C2CC2)nc2ccccc2c1-c1ccc(F)cc1,1.83 µM (active) and 934 nM (active),,
CC(C)c1cc2c(c(O)c1O[C@@H]1O[C@H](CO)[C@@H](O)[C@H](O)[C@H]1O)CC1(O)CCC(O)C(C)(C)C1CC2 (stereo partly drawn),inactive,,
COc1cc2c(cc1O)CCN[C@]21CS[C@@H]2c3c(OC(C)=O)c(C)c4c(c3[C@H](COC1=O)N1[C@@H]2[C@H]2c3c(cc(C)c(OC)c3O)C[C@@H]([C@@H]1O)N2C)OCO4,1.4 nM (active),,
CC[C@H]1OC(=O)[C@H](C)[C@@H](OC2C[C@@](C)(OC)[C@@H](O)[C@H](C)O2)[C@H](C)[C@@H](OC2O[C@H](C)C[C@H](NC)[C@H]2O)[C@](C)(O)C[C@@H](C)CN(C)[C@H](C)[C@@H](O)[C@]1(C)O (stereo partly drawn),inactive,,
CC[C@H](C)[C@@H]1NC(=O)[C@H](Cc2ccc(OC)cc2)NC(=O)CCCSC[C@@H](C(=O)N2CCC[C@H]2C(=O)N[C@@H](CC(C)C)C(=O)NCC(N)=O)NC(=O)[C@H](CC(N)=O)NC(=O)[C@H](CCC(N)=O)NC1=O (Y(Me)IQNCPLG-NH2; linker N-5 via X6),inactive,,
CC(C)CC(=O)OC[C@H]1O[C@@](COC(=O)CC(C)C)(O[C@H]2O[C@H](CO)[C@@H](O)[C@H](O)[C@H]2O)[C@@H](OC(=O)CC(C)C)[C@@H]1OC(=O)CC(C)C,inactive,,
CC(C)CNC(=O)/C=C/CCCCc1ccc2c(c1)OCO2,inactive,,
COC(=O)C1(Cc2ccc(O)cc2)OC(=O)C(OC)=C1c1ccc(O)cc1 (stereo not drawn),inactive,,
CC(=O)NC(CCC(=O)O)C(=O)NCCc1ccc(O)cc1 (stereo not drawn),inactive,,
CC1(C(=O)O)CCCC2(C)C1CCC13CC(CCC21)C1(CO)OC31 (stereo not drawn),inactive,,
CC(=O)O[C@@H]1[C@H](O[C@@H]2O[C@H](CO)[C@@H](O)[C@H](O)[C@H]2O)[C@@H](O[C@@H]2O[C@@H](C)[C@H](O)[C@@H](O[C@@H]3O[C@H](CO)[C@@H](O)[C@H](O)[C@H]3O)[C@H]2O)[C@H](OC(=O)C23CCC4(C)C(=CCC5C6(C)CC(O)C(O[C@@H]7O[C@H](C(=O)O)[C@@H](O)[C@H](O)[C@H]7O)C(C)(C(=O)O)C6CCC54C)C2CC(C)(C)CC3O)O[C@@H]1C (stereo partly drawn),,0.269% [at 9.23 µM],
CCC(C)(O)C(O)C(=O)OCc1ccc(O[C@@H]2O[C@H](CO)[C@@H](O)[C@H](O)[C@H]2O)cc1 (stereo partly drawn),inactive,,
C[C@@H]1C(=O)O[C@H]2CC34[C@H]5C[C@@H](C(C)(C)C)C36[C@@H](OC(=O)[C@@H]6O)O[C@@]4(C(=O)O5)[C@]21O (stereo partly drawn),inactive,,
C=CC(C)(O)CC/C=C(\C)C(=O)OC1CC2(C(=O)O)CCC3(C)C(=CCC4C5(C)CCC(OC6OC(COC7OCC(O)C(O)C7O)C(O)C(OC7OCC(O)C(O)C7O)C6OC6OC(CO)C(O)C(O)C6OC6OCC(O)C(O)C6O)C(C)(C)C5CCC43C)C2CC1(C)C (stereo not drawn),,-5.78% [at 9.23 µM],
C=CC(C)(C)C1(CC2NC(=O)C3CCCN3C2=O)C(=O)Nc2cc3c(cc21)C=CC(C)(C)O3 (stereo not drawn),inactive,,
C=C1C(=O)O[C@H]2[C@H]1[C@@H](OC(=O)C(C)CO)C[C@@]1(C)[C@H](O)CCC(=O)[C@H]21 (stereo partly drawn),inactive,,
CC1CC(=O)C2=C(O1)OC1(C)CCC3C(C)(C)C=CC(=O)C3(C)C1C2 (stereo not drawn),inactive,,
O=C(/C=C/c1ccccc1)OCC1=CC[C@@H]2C(C(=O)O)=CO[C@@H](O[C@@H]3O[C@H](CO)[C@@H](O)[C@H](O)[C@H]3O)[C@H]12,inactive,,
CC1OC(OC2C(O)C(C(=O)O)OC(OC3CCC4(C)C(CCC5(C)C4C=CC4=C6CC(C)(C)CC(O)C6(C)CCC45C)C3(C)C)C2OC2OCC(O)C(O)C2O)C(O)C(O)C1O (stereo not drawn),,,inactive [at 9.23 µM]
C=C1CC2C3(C)C(OC(C)=O)CC(=O)OC(C)(C)C3C(O)C(OC(C)=O)C2(C)C2C(=O)OC(C)C(=O)C12C (stereo not drawn),inactive,,
C/C(=C\CCC(C)(O)c1ccc(C)cc1)C(=O)O (stereo not drawn),inactive,,
CC1CC(O)CC(C)(C)C1(O)CCO (stereo not drawn),inactive,,
COC1CC(OC2CCC3(C)C(=CCC4C3CCC3(C)C(C(C)O)CCC43O)C2)OC(C)C1OC1OC(C)C(OC2OC(COC3OC(COC4OC(CO)C(O)C(O)C4O)C(O)C(O)C3O)C(O)C(O)C2O)C(OC)C1O (stereo not drawn),,,inactive [at 9.23 µM]
